Assay results taken from the supplement of paper PMC11732987, “Enantioselective OTUD7B fragment discovery through chemoproteomics screening and high-throughput optimisation” (Communications Chemistry, 2025).

Columns and labels:
Assay in all cases: log2 ratio of Biotin-Ahx-Ub-VS probe labelling (fragment/DMSO); higher = less target engagement (more negative = stronger competition), active = hit call of the paper (q ≤ 0.05, log2 ratio ≤ -1)
Conditions in all cases: compound concentration: 200 uM; treatment time: 3 h
OTUD6B = biological target: T1, OTUD6B (UniProt Q8N6M0)
T1 sequence (whole entry): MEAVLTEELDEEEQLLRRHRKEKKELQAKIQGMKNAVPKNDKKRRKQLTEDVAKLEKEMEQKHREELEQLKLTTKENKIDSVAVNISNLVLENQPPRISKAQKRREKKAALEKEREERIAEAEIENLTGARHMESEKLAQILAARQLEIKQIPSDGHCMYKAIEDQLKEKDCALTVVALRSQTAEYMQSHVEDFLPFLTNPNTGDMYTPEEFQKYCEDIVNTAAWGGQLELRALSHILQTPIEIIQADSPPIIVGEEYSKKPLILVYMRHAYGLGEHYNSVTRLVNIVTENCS
Summary of the method: (§1)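 The table lists average log2 ratios of fragment over vehicle, from an unpaired t-test on global-median-normalised Spectronaut label-free quantities. Proteins with ≥2 unique peptides were used. Samples were HEK293T lysate (495 µg) treated in triplicate with fragment at 200 µM or vehicle for 3 h, then with Biotin-Ahx-Ub-VS (0.5 µM final) for 1 h, with labelled DUBs NeutrAvidin-enriched and run by diaPASEF LC-MS/MS.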

OTUD7B = biological target: T2, OTUD7B (UniProt Q6GQQ9)
T2 sequence (whole entry): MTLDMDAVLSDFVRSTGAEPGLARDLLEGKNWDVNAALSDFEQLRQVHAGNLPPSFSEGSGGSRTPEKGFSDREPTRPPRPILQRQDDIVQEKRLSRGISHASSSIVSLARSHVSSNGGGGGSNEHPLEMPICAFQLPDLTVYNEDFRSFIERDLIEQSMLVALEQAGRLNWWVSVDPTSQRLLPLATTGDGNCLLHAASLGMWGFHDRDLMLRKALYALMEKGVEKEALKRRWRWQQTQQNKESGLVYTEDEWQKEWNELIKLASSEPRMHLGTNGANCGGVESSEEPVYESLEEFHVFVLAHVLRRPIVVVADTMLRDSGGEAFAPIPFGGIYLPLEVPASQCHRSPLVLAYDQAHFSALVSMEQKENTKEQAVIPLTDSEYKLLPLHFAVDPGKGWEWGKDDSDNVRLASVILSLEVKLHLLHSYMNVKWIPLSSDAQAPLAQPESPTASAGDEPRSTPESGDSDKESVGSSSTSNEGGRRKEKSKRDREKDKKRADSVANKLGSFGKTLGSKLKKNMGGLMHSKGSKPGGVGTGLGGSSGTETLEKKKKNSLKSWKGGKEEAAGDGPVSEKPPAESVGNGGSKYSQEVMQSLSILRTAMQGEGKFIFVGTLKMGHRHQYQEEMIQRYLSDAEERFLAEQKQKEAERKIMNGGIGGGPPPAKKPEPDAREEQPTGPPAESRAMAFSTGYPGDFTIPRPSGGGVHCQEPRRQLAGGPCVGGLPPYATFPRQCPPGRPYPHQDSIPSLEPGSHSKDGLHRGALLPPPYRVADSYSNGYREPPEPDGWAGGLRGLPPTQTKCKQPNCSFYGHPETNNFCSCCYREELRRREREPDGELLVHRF
Summary of the method: as §1

PRPF8 = PRPF8 (UniProt Q6P2Q9)
Summary of the method: as §1

PSMD7 = biological target: T3, PSMD7 (UniProt P51665)
T3 sequence (whole entry): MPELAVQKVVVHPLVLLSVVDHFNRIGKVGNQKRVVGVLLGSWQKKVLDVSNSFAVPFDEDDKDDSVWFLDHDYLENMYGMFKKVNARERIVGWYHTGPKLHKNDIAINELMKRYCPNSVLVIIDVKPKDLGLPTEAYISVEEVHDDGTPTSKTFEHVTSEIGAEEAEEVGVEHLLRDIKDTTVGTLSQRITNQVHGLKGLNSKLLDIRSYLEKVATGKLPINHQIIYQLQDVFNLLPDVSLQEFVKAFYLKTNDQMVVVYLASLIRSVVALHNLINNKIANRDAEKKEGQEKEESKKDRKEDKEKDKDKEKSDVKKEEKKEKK
Summary of the method: as §1

UCHL1 = UCHL1 (UniProt P09936)
Summary of the method: as §1

UCHL3 = biological target: T4, UCHL3 (UniProt P15374)
T4 sequence (whole entry): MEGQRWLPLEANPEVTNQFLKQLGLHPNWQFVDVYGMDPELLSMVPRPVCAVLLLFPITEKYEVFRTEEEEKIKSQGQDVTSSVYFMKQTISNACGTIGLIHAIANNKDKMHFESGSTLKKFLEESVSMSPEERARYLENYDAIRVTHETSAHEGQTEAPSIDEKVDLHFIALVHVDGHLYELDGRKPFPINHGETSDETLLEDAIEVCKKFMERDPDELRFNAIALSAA
Summary of the method: as §1

UCHL5 = biological target: T5, UCHL5 (UniProt Q9Y5K5)
T5 sequence (whole entry): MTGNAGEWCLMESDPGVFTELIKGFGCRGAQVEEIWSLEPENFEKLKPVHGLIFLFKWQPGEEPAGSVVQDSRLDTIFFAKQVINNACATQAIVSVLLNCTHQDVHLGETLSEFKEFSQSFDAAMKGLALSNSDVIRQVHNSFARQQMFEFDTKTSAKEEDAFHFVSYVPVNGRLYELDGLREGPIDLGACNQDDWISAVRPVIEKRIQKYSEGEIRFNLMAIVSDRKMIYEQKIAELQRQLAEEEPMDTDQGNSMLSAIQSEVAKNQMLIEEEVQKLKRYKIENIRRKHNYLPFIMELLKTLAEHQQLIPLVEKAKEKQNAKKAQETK
Summary of the method: as §1

USP10 = USP10 (UniProt Q14694)
Summary of the method: as §1

USP15 = biological target: T6, USP15 (UniProt Q9Y4E8)
T6 sequence (whole entry): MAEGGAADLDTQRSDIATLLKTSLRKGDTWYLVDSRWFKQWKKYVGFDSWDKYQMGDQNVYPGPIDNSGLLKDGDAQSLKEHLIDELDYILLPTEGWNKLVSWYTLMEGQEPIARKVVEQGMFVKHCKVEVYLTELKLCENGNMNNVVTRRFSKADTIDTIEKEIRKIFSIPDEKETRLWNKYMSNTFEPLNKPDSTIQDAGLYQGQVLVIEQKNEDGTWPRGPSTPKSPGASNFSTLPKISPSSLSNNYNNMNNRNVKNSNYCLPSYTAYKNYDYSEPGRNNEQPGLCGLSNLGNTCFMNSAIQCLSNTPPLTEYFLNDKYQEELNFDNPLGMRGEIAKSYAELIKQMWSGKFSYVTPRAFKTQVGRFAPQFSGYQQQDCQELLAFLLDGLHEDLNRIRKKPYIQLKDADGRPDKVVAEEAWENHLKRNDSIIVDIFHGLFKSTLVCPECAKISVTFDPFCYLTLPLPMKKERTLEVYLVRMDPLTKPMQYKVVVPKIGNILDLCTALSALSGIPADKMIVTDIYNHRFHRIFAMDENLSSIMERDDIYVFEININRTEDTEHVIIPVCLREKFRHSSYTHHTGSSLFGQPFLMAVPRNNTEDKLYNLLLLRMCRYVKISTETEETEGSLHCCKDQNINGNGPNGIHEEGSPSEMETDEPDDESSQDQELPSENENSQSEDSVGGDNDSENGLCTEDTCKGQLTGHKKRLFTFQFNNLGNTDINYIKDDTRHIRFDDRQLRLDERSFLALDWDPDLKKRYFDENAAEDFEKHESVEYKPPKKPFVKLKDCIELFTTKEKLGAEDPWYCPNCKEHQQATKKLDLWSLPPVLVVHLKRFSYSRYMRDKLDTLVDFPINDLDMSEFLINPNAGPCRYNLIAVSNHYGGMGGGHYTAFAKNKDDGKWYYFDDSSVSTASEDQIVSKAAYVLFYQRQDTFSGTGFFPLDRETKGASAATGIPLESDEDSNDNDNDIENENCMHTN
Summary of the method: as §1

USP16 = USP16 (UniProt Q9Y5T5)
Summary of the method: as §1

Measured: log2 ratio of Biotin-Ahx-Ub-VS probe labelling

Chain of USP16 (Q9Y5T5 whole entry, looked up): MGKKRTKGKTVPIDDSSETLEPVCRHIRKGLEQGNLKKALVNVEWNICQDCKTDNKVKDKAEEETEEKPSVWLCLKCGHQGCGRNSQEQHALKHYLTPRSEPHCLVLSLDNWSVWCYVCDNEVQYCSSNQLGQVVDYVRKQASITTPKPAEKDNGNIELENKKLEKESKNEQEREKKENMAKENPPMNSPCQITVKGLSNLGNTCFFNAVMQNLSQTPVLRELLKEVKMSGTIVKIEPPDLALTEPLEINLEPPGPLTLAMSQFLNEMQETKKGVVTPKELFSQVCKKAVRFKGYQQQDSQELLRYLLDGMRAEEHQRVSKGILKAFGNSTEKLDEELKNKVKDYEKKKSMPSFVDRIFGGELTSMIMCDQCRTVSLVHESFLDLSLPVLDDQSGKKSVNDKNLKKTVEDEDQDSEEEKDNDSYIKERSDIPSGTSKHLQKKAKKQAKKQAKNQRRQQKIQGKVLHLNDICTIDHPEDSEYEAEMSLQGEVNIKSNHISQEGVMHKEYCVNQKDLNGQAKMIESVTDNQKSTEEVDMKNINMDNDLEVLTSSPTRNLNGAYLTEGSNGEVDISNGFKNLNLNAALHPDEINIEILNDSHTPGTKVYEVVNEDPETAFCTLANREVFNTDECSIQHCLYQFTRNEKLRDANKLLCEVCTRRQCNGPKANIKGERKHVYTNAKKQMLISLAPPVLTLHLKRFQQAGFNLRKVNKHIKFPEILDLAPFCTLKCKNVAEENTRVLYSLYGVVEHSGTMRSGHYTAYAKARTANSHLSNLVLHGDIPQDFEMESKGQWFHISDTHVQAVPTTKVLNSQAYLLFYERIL
Chain of UCHL1 (P09936 whole entry, looked up): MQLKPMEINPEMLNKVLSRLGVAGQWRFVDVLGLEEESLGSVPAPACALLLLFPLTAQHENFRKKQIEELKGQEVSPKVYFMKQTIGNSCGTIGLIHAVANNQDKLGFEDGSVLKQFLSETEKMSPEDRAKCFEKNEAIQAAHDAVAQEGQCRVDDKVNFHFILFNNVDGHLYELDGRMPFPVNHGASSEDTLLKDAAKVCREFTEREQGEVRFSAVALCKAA
Chain of USP10 (Q14694 whole entry): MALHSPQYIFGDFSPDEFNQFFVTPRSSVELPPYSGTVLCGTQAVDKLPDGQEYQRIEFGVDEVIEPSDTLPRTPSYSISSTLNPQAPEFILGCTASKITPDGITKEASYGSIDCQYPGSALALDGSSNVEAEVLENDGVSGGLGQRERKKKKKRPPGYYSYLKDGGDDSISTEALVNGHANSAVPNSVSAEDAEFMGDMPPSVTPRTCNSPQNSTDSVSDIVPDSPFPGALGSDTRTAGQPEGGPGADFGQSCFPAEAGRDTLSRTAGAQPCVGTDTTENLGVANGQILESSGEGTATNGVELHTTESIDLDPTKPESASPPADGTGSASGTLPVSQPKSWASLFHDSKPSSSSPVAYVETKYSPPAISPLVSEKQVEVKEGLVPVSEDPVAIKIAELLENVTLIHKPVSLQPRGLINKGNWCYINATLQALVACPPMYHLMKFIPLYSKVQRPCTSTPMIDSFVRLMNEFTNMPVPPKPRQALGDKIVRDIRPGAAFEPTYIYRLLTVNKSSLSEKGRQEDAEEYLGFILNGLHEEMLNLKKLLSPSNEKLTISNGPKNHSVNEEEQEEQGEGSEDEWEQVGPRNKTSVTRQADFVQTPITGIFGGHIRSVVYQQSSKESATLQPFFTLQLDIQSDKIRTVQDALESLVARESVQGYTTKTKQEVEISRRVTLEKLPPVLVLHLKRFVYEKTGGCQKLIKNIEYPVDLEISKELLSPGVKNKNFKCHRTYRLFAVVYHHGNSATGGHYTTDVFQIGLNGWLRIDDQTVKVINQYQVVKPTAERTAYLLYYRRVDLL

Cc1cc(NC(=O)CCl)n(-c2ccccc2)n1
inactive: OTUD6B -0.0228 | OTUD7B -0.528 | PRPF8 0.173 | PSMD7 0.00596 | UCHL3 0.614 | UCHL5 -0.0207 | USP10 -0.234 | USP15 -0.2 | USP16 -0.321
active: UCHL1 -1.18
